TEAD-YAP inh = TEAD-YAP interaction inhibition; inhibition, % at 9.12 µM; 640,000 tested, 1.4% active; AID 1259422; HEK-TIYL cells, TEAD-Gal4/YAP UAS-luciferase luminescence; in the data active = inhibition above about 32%
FBW7 activator = activators of human E3 ligase FBW7; 650,000 tested, 0.13% active; Q969H0; normalized activity (activation), % at 26.1 µM; AlphaScreen FBW7–phospho-cyclin E peptide binding, activator screen; in the data active = normalized activity above about 1.9%;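 note: purified mutant Fbw7 with reduced substrate affinity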
GPR151 activ = activators of human GPR151; PathHunter beta-arrestin GPR151 cells, luminescence; activation, % at 11.2 µM; 650,000 tested, 1% active; AID 1508602; in the data active = activation above about 4.9%
MITF primary = inhibitors of human MITF | AID 1259374 | inhibition, % at 2.6 µM | 650,000 tested, 0.91% active | O75030 | AlphaScreen MITF homodimerization, bead proximity signal; in the data active = inhibition above about 50%
MITF confirm = human MITF inhibition, confirmation | shares compounds with MITF primary | AlphaScreen MITF homodimerization, biotin/His-MITF beads | inhibition, % at 2.6 µM | 4,700 tested, 16% active;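 active = inhibition above a cutoff derived from the DMSO control wells, cut at about 28% in these data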;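 note: inhibitors lower the bead chemiluminescence by keeping MITF from dimerizing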
AS interf DR = counter-screen: compounds optically interfering with AlphaScreen | 480 tested, 6% active | shares compounds with MITF primary | AlphaScreen optical interference counterscreen, cell-free | AID 1259373 | IC50, µM; call rule not given here
AlphaScreen intf2 = optically interferes with AlphaScreen signal | inhibition, % at 2.6 µM | 4,700 tested, 7.6% active | shares compounds with MITF primary | AID 1259376 | LysRS AlphaScreen counterscreen, signal interference, triplicate;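 active = inhibition above a cutoff derived from the DMSO control wells, cut at about 30% in these data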
Large screens that a line does not name were inactive (follow-up assays come after a bar, where shown). Rows were chosen to be rich in hits. Some 3.5% of all compounds tested hit in one or more screens of this group.

CCN1/C(=C/c2cc[n+](C)cc2)C=Cc2cc(OC)ccc21	none
CCS(=O)(=O)NCc1ccc(S(N)(=O)=O)cc1	none
COc1cc2nc(NCCN3CCOCC3)nc(NCCCN3CCCC3=O)c2cc1OC	none
Cc1ccnc(N2C3CCC2CC(O)(c2ccccc2)C3)n1 (stereo unspecified)	MITF primary 53 | MITF confirm inactive | AlphaScreen intf2 inactive
COc1ccc(S(=O)(=O)N(Cc2cc3ccc(C)cc3[nH]c2=O)CC2CCCO2)cc1 (stereo unspecified)	MITF primary 69 | MITF confirm inactive | AlphaScreen intf2 inactive
Cc1ccccc1CN1CCN(C2CCCCCC2)CC1	MITF primary 68.8 | MITF confirm inactive | AlphaScreen intf2 inactive
CCCSC1=C(C#N)C(c2ccc3c(c2)OCO3)CC(=O)N1 (stereo unspecified)	none
COc1cccc(Cn2c(=O)[nH]n(-c3ccccc3)c2=O)c1	none
NC1CCN(Cc2ccn(-c3ccnc(Nc4ccc(N5CCOCC5)cc4)c3)n2)CC1	none
COc1ccc(S(=O)(=O)N2CCn3cccc3C2c2ccccc2F)cc1C (stereo unspecified)	MITF primary 58 | MITF confirm inactive | AlphaScreen intf2 inactive
O=C1NC(=O)C(=Cc2ccc(OCc3ccc([N+](=O)[O-])cc3)cc2)C(=O)N1	none
c1ccc(-c2ccccc2OCCN2CCOCC2)cc1	MITF primary 78 | MITF confirm inactive | AlphaScreen intf2 inactive
O=C(c1cccnc1)N1CCN(Cc2ccncc2)CC1	MITF primary 86 | MITF confirm inactive | AlphaScreen intf2 inactive
Cc1ccc(C(=O)N/C(=C\c2ccco2)C(=O)NCCN2CCCCC2)cc1C	MITF primary 58.4 | MITF confirm inactive | AlphaScreen intf2 inactive
CCOC(=O)c1cc2c(c(CSc3nc4ccccc4c(=O)n3CCc3ccccc3)c1)OCOC2	MITF primary 69 | MITF confirm inactive | AlphaScreen intf2 inactive
CCOC(=O)C1CCCN(Cc2ccc(O)c3ncccc23)C1 (stereo unspecified)	MITF primary 78 | MITF confirm 82 | AlphaScreen intf2 100
CC1=C(C(=O)O)N2C(=O)[C@@H](NC(=O)[C@H](N)C3=CCC=CC3)C2SC1 (stereo partly specified)	none
CCOC(=O)CN1C(=O)C(O)(CC(=O)c2ccc(OC)cc2OC)c2ccccc21 (stereo unspecified)	none
O=C1c2ccc([N+](=O)[O-])cc2C(=O)N1c1cc(Br)c(O)c(Br)c1	MITF primary 69 | MITF confirm 75 | AS interf DR inactive | AlphaScreen intf2 inactive
